# Source: the supplement of paper PMC6853941
# Where a name gives a salt, the structure may show the parent alone. Unmarked numbers belong to inactive results.
# Tested on: MCF10A
# Assay: perturbation Mahalanobis distance of morphological profile vs DMSO controls (Mahalanobis distance (SD units)); higher = stronger morphological change, active = 7 or more
# Details: screen batch: Batch1_Mahalanobis_Distance; 72 h
# Method: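 MCF10A cells were seeded onto drugs dispensed acoustically into 384-well plates, using one dose per drug chosen from its human peak plasma concentration, and incubated for 72 h at 37 °C. Cells were stained for DNA, tubulin and mitochondria and imaged; 78 CellProfiler features were extracted, plate-normalised and compared with DMSO wells.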
row,SMILES,perturbation Mahalanobis distance
1,O=c1[nH]cc(F)c(=O)[nH]1 [5-Fluorouracil] (2.5 µM),7.34 (active)
2,CC(=O)/C(C#N)=C(\O)Nc1ccc(C(F)(F)F)cc1 [Teriflunomide (A77 1726)] (66.9 µM),4.02
3,O=C1Nc2ccc(Cl)cc2[C@@](C#CC2CC2)(C(F)(F)F)O1 [Efavirenz] (28.8 µM),3.91
4,Nc1cc(N2CCCCC2)nc(N)[n+]1OS(=O)(=O)[O-] [Minoxidil Sulfate] (4.3 µM),3.4
5,COC(=O)Nc1nc2ccc(C(=O)c3ccccc3)cc2[nH]1 [Mebendazole] (1.7 µM),5.89
6,O=C1CCC(N2C(=O)c3ccccc3C2=O)C(=O)N1 (stereo not drawn) [Thalidomide] (19.4 µM),2.34
7,CCC(=O)NCC[C@@H]1CCc2ccc3c(c21)CCO3 [Ramelteon] (0.13 µM),2.83
8,CC(c1cc2ccccc2s1)N(O)C(N)=O (stereo not drawn) [Zileuton] (105.4 µM),3.71
9,CNC1(C)C2CCC(C2)C1(C)C (stereo not drawn) [Mecamylamine] (3.6 µM),2.25
10,Nc1ccc(C(=O)O)c(O)c1 [4-Aminosalicylic Acid] (130.6 µM),12.9 (active)
11,C#C[C@]1(O)CC[C@H]2[C@@H]3CCc4cc(O)ccc4[C@H]3CC[C@@]21C [Ethinyl Estradiol] (23 µM),5.9
12,NCCc1ccc(O)c(O)c1 [Dopamine] (2.5 µM),4.23
13,CN(C)c1nc(N(C)C)nc(N(C)C)n1 [Altretamine] (98.9 µM),2.75
14,CCCc1nc(C(C)(C)O)c(C(=O)O)n1Cc1ccc(-c2ccccc2-c2nn[nH]n2)cc1 [Olmesartan] (10 µM),2.22
15,OC[C@H]1O[C@@H](n2cnc3c2NC=NC[C@H]3O)C[C@@H]1O [Pentostatin] (55.9 µM),4.44
16,S=c1nc[nH]c2nc[nH]c12 [6-Mercaptopurine] (9.9 µM),2.97
17,CC(=O)O[C@H]1C[C@@H]2CC[C@@H]3[C@H](CC[C@@]4(C)[C@H]3C[C@H]([N+]3(C)CCCCC3)[C@@H]4OC(C)=O)[C@@]2(C)C[C@@H]1N1CCCCC1 [Vecuronium Bromide] (3.3 µM),3.8
18,NC(=O)OCC(COC(N)=O)c1ccccc1 [Felbamate] (205.7 µM),2.24
19,CCN(CCO)CCCC(C)Nc1ccnc2cc(Cl)ccc12 (stereo not drawn) [Hydroxychloroquine] (1.5 µM),3.38
20,CC(=O)O[C@]1(C(C)=O)CC[C@H]2[C@@H]3CCC4=CC(=O)CCC4=C3[C@@H](c3ccc(N(C)C)cc3)C[C@@]21C [Ulipristal Acetate] (3.9 µM),9.29 (active)
21,Nc1ncn([C@@H]2O[C@H](CO)[C@@H](O)[C@H]2O)c(=O)n1 [Azacitidine] (15.4 µM),14.8 (active)
22,Cc1ccc(NC(=O)c2ccc(CN3CCN(C)CC3)cc2)cc1Nc1nccc(-c2cccnc2)n1 [Imatinib] (14 µM),4.06
23,c1ccc(CC2=NCCN2)cc1 [Tolazoline] (25 µM),2.21
24,NN1CCOC1=O [3-Amino-2-Oxazolidinone] (49 µM),2.59
25,NCCCC(N)(C(=O)O)C(F)F (stereo not drawn) [Eflornithine] (319.5 µM),2.24
26,N[C@@H](CC(=O)N1CCn2c(nnc2C(F)(F)F)C1)Cc1cc(F)c(F)cc1F [Sitagliptin] (4.8 µM),2.76
27,O=NN(CCCl)C(=O)NCCCl [Carmustine] (0.2 µM),2.08
28,CNC(=O)c1cc(Oc2ccc(NC(=O)Nc3ccc(Cl)c(C(F)(F)F)c3)cc2)ccn1 [Sorafenib] (10.76 µM),2.94
29,COc1ccccc1OCC(O)CN1CCN(CC(=O)Nc2c(C)cccc2C)CC1 (stereo not drawn) [Ranolazine] (37.4 µM),2.73

# Same assay, conditions: screen batch: Batch2_Mahalanobis_Distance; 72 h
row,SMILES,perturbation Mahalanobis distance
1,Cc1cn[nH]c1 [Fomepizole] (299.6 µM),3.81
2,COc1cc(Cc2cnc(N)nc2N)cc(OC)c1OC [Trimethoprim] (43.1 µM),3.85
3,CC(C)(Sc1cc(C(C)(C)C)c(O)c(C(C)(C)C)c1)Sc1cc(C(C)(C)C)c(O)c(C(C)(C)C)c1 [Probucol] (12.58 µM),3.01
4,CC(C)(Oc1ccc(Cl)cc1)C(=O)O [Clofibric Acid] (368 µM),2.64
5,CC1(C)N=C(N)N=C(N)N1c1ccc(Cl)cc1 [Cycloguanil] (3.4 µM),2.22
6,COC(=O)C1=C(C)NC(C)=C(C(=O)OCC(C)C)C1c1ccccc1[N+](=O)[O-] (stereo not drawn) [Nisoldipine] (13 µM),2.36
7,O=C1CN(/N=C/c2ccc(-c3ccc([N+](=O)[O-])cc3)o2)C(=O)N1 [Dantrolene] (23.9 µM),3.85
8,CNC[C@H](O)c1ccc(O)c(O)c1 [Epinephrine] (27.3 µM),2.89
9,CC[C@H]1OC(=O)[C@H](C)[C@@H](O[C@H]2C[C@@](C)(OC)[C@@H](O)[C@H](C)O2)[C@H](C)[C@@H](O[C@@H]2O[C@H](C)C[C@H](N(C)C)[C@H]2O)[C@](C)(O)C[C@@H](C)CN(C)[C@H](C)[C@@H](O)[C@]1(C)O [Azithromycin] (6.7 µM),4.74
10,O=C1CCc2ccc(OCCCCN3CCN(c4cccc(Cl)c4Cl)CC3)cc2N1 [Aripiprazole] (3.3 µM),2.92
11,O=c1[nH]cc(F)c(=O)[nH]1 [5-Fluorouracil] (2.5 µM),16.5 (active)
12,CC(=O)/C(C#N)=C(\O)Nc1ccc(C(F)(F)F)cc1 [Teriflunomide (A77 1726)] (66.9 µM),2.47
13,O=C1Nc2ccc(Cl)cc2[C@@](C#CC2CC2)(C(F)(F)F)O1 [Efavirenz] (28.8 µM),4.25
14,Nc1cc(N2CCCCC2)nc(N)[n+]1OS(=O)(=O)[O-] [Minoxidil Sulfate] (4.3 µM),3.55
15,COC(=O)Nc1nc2ccc(C(=O)c3ccccc3)cc2[nH]1 [Mebendazole] (1.7 µM),3.69
16,O=C1CCC(N2C(=O)c3ccccc3C2=O)C(=O)N1 (stereo not drawn) [Thalidomide] (19.4 µM),2.83
17,CCC(=O)NCC[C@@H]1CCc2ccc3c(c21)CCO3 [Ramelteon] (0.13 µM),2.59
18,CC(c1cc2ccccc2s1)N(O)C(N)=O (stereo not drawn) [Zileuton] (105.4 µM),5.1
19,CNC1(C)C2CCC(C2)C1(C)C (stereo not drawn) [Mecamylamine] (3.6 µM),3.11
20,Nc1ccc(C(=O)O)c(O)c1 [4-Aminosalicylic Acid] (130.6 µM),13.9 (active)

row,SMILES,perturbation Mahalanobis distance
1,C#C[C@]1(O)CC[C@H]2[C@@H]3CCc4cc(O)ccc4[C@H]3CC[C@@]21C [Ethinyl Estradiol] (23 µM),3.63
2,NCCc1ccc(O)c(O)c1 [Dopamine] (2.5 µM),4.04
3,CN(C)c1nc(N(C)C)nc(N(C)C)n1 [Altretamine] (98.9 µM),3.12
4,CCCc1nc(C(C)(C)O)c(C(=O)O)n1Cc1ccc(-c2ccccc2-c2nn[nH]n2)cc1 [Olmesartan] (10 µM),2.24
5,OC[C@H]1O[C@@H](n2cnc3c2NC=NC[C@H]3O)C[C@@H]1O [Pentostatin] (55.9 µM),3.34
6,S=c1nc[nH]c2nc[nH]c12 [6-Mercaptopurine] (9.9 µM),8.34 (active)
7,CC(=O)O[C@H]1C[C@@H]2CC[C@@H]3[C@H](CC[C@@]4(C)[C@H]3C[C@H]([N+]3(C)CCCCC3)[C@@H]4OC(C)=O)[C@@]2(C)C[C@@H]1N1CCCCC1 [Vecuronium Bromide] (3.3 µM),2.49
8,NC(=O)OCC(COC(N)=O)c1ccccc1 [Felbamate] (205.7 µM),2.91
9,CCN(CCO)CCCC(C)Nc1ccnc2cc(Cl)ccc12 (stereo not drawn) [Hydroxychloroquine] (1.5 µM),2.9
10,CC(=O)O[C@]1(C(C)=O)CC[C@H]2[C@@H]3CCC4=CC(=O)CCC4=C3[C@@H](c3ccc(N(C)C)cc3)C[C@@]21C [Ulipristal Acetate] (3.9 µM),10.4 (active)
11,Nc1ncn([C@@H]2O[C@H](CO)[C@@H](O)[C@H]2O)c(=O)n1 [Azacitidine] (15.4 µM),17.2 (active)
12,Cc1ccc(NC(=O)c2ccc(CN3CCN(C)CC3)cc2)cc1Nc1nccc(-c2cccnc2)n1 [Imatinib] (14 µM),6.84
13,c1ccc(CC2=NCCN2)cc1 [Tolazoline] (25 µM),2.33
14,NN1CCOC1=O [3-Amino-2-Oxazolidinone] (49 µM),2.76
15,NCCCC(N)(C(=O)O)C(F)F (stereo not drawn) [Eflornithine] (319.5 µM),2.74
16,N[C@@H](CC(=O)N1CCn2c(nnc2C(F)(F)F)C1)Cc1cc(F)c(F)cc1F [Sitagliptin] (4.8 µM),2.49
17,O=NN(CCCl)C(=O)NCCCl [Carmustine] (0.2 µM),2.55
18,CNC(=O)c1cc(Oc2ccc(NC(=O)Nc3ccc(Cl)c(C(F)(F)F)c3)cc2)ccn1 [Sorafenib] (10.76 µM),2.6
19,COc1ccccc1OCC(O)CN1CCN(CC(=O)Nc2c(C)cccc2C)CC1 (stereo not drawn) [Ranolazine] (37.4 µM),3.08
